Source: PubChem BioAssay (NCI)
This is part of a sample that, as a whole, favours compounds with a hit. Of some 79,000 tested, about 15% had one in any assay. No stated cut-off is given here; in the data, active means growth inhibition above about 70%; inactive means the rest.

What was measured:
[1] = NCI Yeast Anticancer Drug Screen. Data for the rad50 strain (AID 155);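 further: 0% = growth of vehicle-only cultures of the same strain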; details: S. cerevisiae rad50 strain growth inhibition; at 50.0 µM; hits give high values
Outline: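 Cells are treated with compound, grown, and their growth is then scored against vehicle-only cultures of the same repair-deficient yeast strain.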

[2] = NCI Yeast Anticancer Drug Screen. Data for the mec2-1 strain (AID 157); details: S. cerevisiae mec2-1 strain, at 50.0 µM, hits give high values
Outline: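 mec2-1 yeast strain, carrying an alteration in DNA damage repair or cell cycle control, was exposed to compounds; growth inhibition was measured relative to vehicle-treated controls.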

[3] = NCI Yeast Anticancer Drug Screen. Data for the sgs1 mgt1 strain (AID 161);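 further: 0% = growth of cultures given vehicle only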; details: S. cerevisiae sgs1 mgt1 strain, at 50.0 µM, hits give high values
Outline: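 Yeast cells carrying a defined DNA-repair defect were exposed to test compounds. Growth inhibition was measured relative to vehicle-treated controls.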

[4] = NCI Yeast Anticancer Drug Screen. Data for the cln2 rad14 strain (AID 165);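 further: 0% = growth equal to vehicle treated cultures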; details: S. cerevisiae cln2 rad14 strain, at 50.0 µM, hits give high values
Outline: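 Yeast carrying cln2 and rad14 alterations (cell cycle control and DNA damage repair) were exposed to compounds. Growth inhibition was measured against vehicle-treated controls.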

[5] = NCI Yeast Anticancer Drug Screen. Data for the bub3 strain (AID 167); details: S. cerevisiae bub3 mutant strain, at 50.0 µM, hits give high values
Outline: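 Part of a panel of yeast mutants defective in DNA damage repair or cell cycle regulation. Each strain is grown with compound, and inhibition is calculated relative to solvent-treated cultures.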

[6] = NCI Yeast Anticancer Drug Screen. Data for the mlh1 rad18 strain (AID 175); details: S. cerevisiae mlh1 rad18 strain growth inhibition; at 50.0 µM; hits give high values
Outline: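 Growth inhibition of the yeast strain was measured after compound exposure and expressed relative to vehicle-treated controls. The strain carries defined defects in DNA damage repair.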

Measured: growth inhibition

O=C(/C=C/c1ccc(O)cc1)c1ccc(O)cc1
inactive: [1] -30% | [2] -13.7% | [3] -37.8% | [4] 0.15% | [5] -2.9% | [6] -20.6%

Cc1cc2c(c(C(=O)NCCC(=O)N[C@@H](C)C(=O)OCc3ccccc3)c1)Oc1c(cc(C)cc1C(=O)NCCC(=O)N[C@@H](C)C(=O)OCc1ccccc1)S2
inactive: [1] 24% | [2] 10.8% | [3] 30.1% | [4] 28.8% | [5] -9.8% | [6] 27.1%

Cc1ccc2nccnc2c1
inactive: [1] -2.45% | [2] 3.9% | [3] -12.2% | [4] 5.1% | [5] 10.9% | [6] -1.85%

CC(=O)Oc1c(Br)cc(C(=O)c2ccccc2C(=O)c2cc(Br)c(OC(C)=O)c(Br)c2)cc1Br
inactive: [1] 13.9% | [2] 25.5% | [3] 21.6% | [4] -16.3% | [5] 11.9% | [6] 13.7%

CCOC(=O)/C=C(\Nc1ccc(C(c2ccccc2)(c2ccccc2)c2ccccc2)cc1)C(=O)OCC
inactive: [1] 38.2% | [2] 9.9% | [3] 32% | [4] 20.2% | [5] -7.3% | [6] 27.1%

COC(=O)CCCC(=O)O
inactive: [1] 4.4% | [2] -5.2% | [3] -2.6% | [4] -15.4% | [5] 2.9% | [6] 8.25%

CC(=O)NNc1nc(C)c(C(/C=C/c2ccc([N+](=O)[O-])cc2)=N/NC(N)=O)s1
inactive: [1] 23.6% | [2] -12.7% | [3] 24.2% | [4] 16.6% | [5] 8.75% | [6] 10.3%

C=CCc1c(Cl)nc(Cl)nc1Cl
inactive: [1] -14.8% | [2] 22.6% | [3] 10.3% | [4] -69.2% | [5] 7.1% | [6] -23.6%

O=S1(=O)CC(N2CCCCC2)C2=C(O1)c1ccccc1N(c1ccccc1)C2 (stereo not given)
inactive: [1] 1.8% | [2] -16.9% | [3] -11.1% | [4] 16.9% | [5] -0.4% | [6] -26.1%

C/C(=N/N(C)c1ccccc1)C(C)C
inactive: [1] 14.5% | [2] -6.75% | [3] 3.45% | [4] 1.6% | [5] 24.4% | [6] 10.7%

CCOC(=O)CC1(C)OCC(c2ccccc2)O1 (stereo not given)
inactive: [1] 8.8% | [2] -0.55% | [3] -3.6% | [4] -15% | [5] 9.35% | [6] -3.1%

COc1cc2c(cc1OC)C(c1ccccc1CCCCl)=NCC2
inactive: [1] 6.4% | [2] -4% | [3] -25.1% | [4] 10.8% | [5] -27.5% | [6] -44.7%

CC(=O)CC(=O)NC(C)(C)CC(C)(C)C
inactive: [1] -16.4% | [2] -41.9% | [3] -31.8% | [4] 10.8% | [5] -34.8% | [6] -9.55%

CCCC(CO)OC(=O)Nc1ccc(-c2ccccc2)cc1 (stereo not given)
inactive: [1] -7.75% | [2] -1.1% | [3] -2.15% | [4] -56% | [5] 27.4% | [6] 11.9%

CC/C(Cl)=N\OC(=O)Nc1ccc(F)cc1F
inactive: [1] 2.2% | [2] -12.1% | [3] -4.05% | [4] 7.05% | [5] -6.45% | [6] -26.4%

COc1cc(C2C3=C(N=C4SC(C(C)=O)=C(C)N42)c2ccccc2CC3)cc(OC)c1OC (stereo not given)
inactive: [1] -30.4% | [2] -48.6% | [3] -22.2% | [4] 3.2% | [5] -35.7% | [6] -17.8%

CC(=O)OC1CCC2(C)C(CCC3C2CCC2(C)C(C(C)=O)CCC32)C1 (stereo not given)
inactive: [1] 4.25% | [2] -9.05% | [3] 2.35% | [4] -11.9% | [5] 10.4% | [6] 14.9%

CC(=O)Nc1ccc(NC(=O)Nc2cccc(C(C)=O)c2)cc1
inactive: [1] 7.3% | [2] 27.2% | [3] 9.35% | [4] 0.3% | [5] 22.6% | [6] 28.6%

Nc1ccc(N)c2cc(S(=O)(=O)O)ccc12
inactive: [1] 3.85% | [2] -4.8% | [3] -5.1% | [4] 6.4% | [5] -16.2% | [6] 7.9%

NCCCn1[nH]c(=O)c2cccnc2c1=O
inactive: [1] -62.9% | [2] -19% | [3] -19% | [4] -74% | [5] -3.8% | [6] -16.3%
